Where two headings read alike, the source gives them in different places.
Experiments:
NIM1 = tested on: T1, NIM1; details: concentration: 1 μM, replicates: in singlicate; n = 1
T1 construct: gene MGC42105

NLK = details: concentration: 1 μM, replicates: in singlicate; n = 1
OSR1 = tested on: T2, OSR1; details: concentration: 1 μM, replicates: in singlicate; n = 1
T2 construct: gene OXSR1

PAK1 = details: concentration: 1 μM, replicates: in singlicate; n = 1
PAK2 = details: concentration: 1 μM, replicates: in singlicate; n = 1
PAK3 = details: concentration: 1 μM, replicates: in singlicate; n = 1
PAK4 = details: n = 1
PAK6 = details: concentration: 1 μM, replicates: in singlicate; n = 1
PAK7 = details: concentration: 1 μM, replicates: in singlicate; n = 1
PCTK1 = tested on: T3, PCTK1; details: concentration: 1 μM, replicates: in singlicate; n = 1
T3 construct: gene CDK16

[1] = concentration: 1 μM, replicates: in singlicate
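Further: KINOMEscan kinase panel screen.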

| SMILES | %Inh (NIM1) [%] | %Inh (NLK) [%] | %Inh (OSR1) [%] | %Inh (PAK1) [%] | %Inh (PAK2) [%] | %Inh (PAK3) [%] | %Inh (PAK4; [1]) [%] | %Inh (PAK6) [%] | %Inh (PAK7) [%] | %Inh (PCTK1) [%] | %Inh (PAK4; 1 µM) [%] |
| --- | --- | --- | --- | --- | --- | --- | --- | --- | --- | --- | --- |
| COc1cccc(CC(=O)N2CCc3cc(-c4cn(C)c5ncnc(N)c45)ccc32)c1 [GSK2608899] | 0 | 5 | 6 | 13 | 4 | 50 | 2 | 0 | 18 | 3 | – |
| Nc1ncnc2scc(-c3ccc(NC(=O)Cc4cc(F)ccc4F)cc3)c12.O=C(O)C(F)(F)F [SB-731254-M] | 0 | 4 | 11 | 7 | 32 | 46 | 0 | 0 | 1 | 2 | – |
| COc1cccc(-c2nc(-c3ccccc3)[nH]c2-c2ccncc2)c1 [SB-610250] | 40 | 89 | 0 | 23 | 32 | 16 | 0 | 0 | 0 | 5 | – |
| CN1CCN(Cc2ccc(NC(=O)Nc3ccc(N(C)c4ccnc(Nc5ccc(CS(C)(=O)=O)cc5)n4)cc3)cc2)CC1.Cl [GW827654] | 42 | 0 | 0 | 24 | 65 | 62 | 98.4 | 34 | 51 | 22 | – |
| COc1cc(Nc2nccc(N3CCC(NC(=O)Nc4ccc5c(c4)OCO5)C3)n2)cc(OC)c1OC (centres unmarked) [GSK1379766] | 4 | 0 | 0 | 0 | 0 | 0 | 0 | 0 | 4 | 16 | – |
| Cc1ccc(NC(=O)c2ccc(Cl)c(Cl)c2)cc1-c1ccc(C(=O)Nc2ccncc2)cc1 [GSK1398460] | 0 | 43 | 6 | 19 | 19 | 20 | 0 | 0 | 1 | 0 | – |
| Cc1ccc(NC(=O)c2cccc(N3CCCCC3)c2)cc1-c1ccc(C(=O)NCC2CC2)cc1 [GSK1917008] | 15 | 5 | 24 | 14 | 24 | 21 | 0 | 0 | 2 | 12 | – |
| Cl.O=C(Nc1ccc(Oc2ccc3[nH]c(NC(=O)c4ccco4)nc3c2)cc1)Nc1cc(C(F)(F)F)ccc1F [GW683134] | 4 | 6 | 8 | 0 | 0 | 59 | 0 | 0 | 0 | 7 | – |
| Cl.N#CCc1ccc(Nc2nccc(Nc3ccc(Oc4ccccc4)cc3)n2)cc1 [GW639905] | 14 | 0 | 11 | 0 | 10 | 47 | 0 | 0 | 0 | 0 | – |
| Cc1nn2c(=O)cc(N3CCO[C@H](C)C3)nc2n1Cc1cccc(Cl)c1Cl [GSK2373693] | 11 | 78 | 83 | 2 | 10 | 36 | 0 | 52 | 0 | 7 | – |
| CC(C)c1nc(-c2ccc(F)c(NS(=O)(=O)c3c(F)cccc3F)c2)c(-c2ccnc(Nc3ccc(N4CCOCC4)nc3)n2)s1 [GSK1804250] | 0 | 96.3 | 7 | 5 | 11 | 36 | 0 | 0 | 10 | 94.6 | – |
| O=C(Nc1n[nH]c2cc(-c3cccs3)ccc12)C1CC1 [SB-731284] | 12 | 0 | 16 | 0 | 0 | 43 | 0 | 0 | 7 | 48 | – |
| Cc1ccc(O)cc1Nc1ccnc2cc(-c3ccc(CN4CCCCC4)o3)ccc12 [GW557777] | 0 | 19 | 0 | 24 | 23 | 0 | 13 | 21 | 7 | 0 | – |
| O=C(Nc1n[nH]c2nc(-c3cccc(O)c3)ccc12)C1CC1 [SB-711805] | 0 | 96.7 | 0 | 0 | 18 | 0 | 0 | 100 | 4 | 52 | – |
| CC(C)c1nc(-c2cccc(NS(=O)(=O)c3c(F)cccc3F)c2)c(-c2ccnc(Nc3ccc(N4CCOCC4)nc3)n2)s1.Cl [GSK1723980] | 0 | 97 | 4 | 19 | 16 | 73 | 0 | 0 | 0 | 99.9 | – |
| Fc1cc(Cl)ccc1Nc1ccnc2cc(-c3ccc(CN4CCOCC4)o3)ccc12 [GW560109] | 15 | 10 | 8 | 0 | 0 | 5 | 0 | 0 | 0 | 1 | – |
| COc1cc(Nc2ccnc3cc(-c4ccncc4)ccc23)cc(OC)c1OC.Cl [GW494610] | 23 | 92.8 | 100 | 0 | 0 | 0 | 0 | 0 | 0 | 0 | – |
| Cc1ccc(Nc2ccnc(Nc3ccc(C)c(F)c3)n2)cc1O.Cl [GW582868] | 3 | 62 | 8 | 0 | 0 | 0 | 0 | 0 | 0 | 0 | – |
| O=C(O)C(F)(F)F.O=c1[nH]ccc2nc(N[C@@H]3CCNC3)nc(Nc3cc(Cl)cc(Cl)c3)c12 [GSK2188764] | 67 | 19 | 54 | 92.2 | 78 | 96.9 | 96.4 | 96 | 99.9 | 7 | – |
| Nc1ncc(-c2ccc3nccc(-c4ccncc4)c3c2)cc1S(=O)(=O)N1CCCCC1 [GSK1693850] | 0 | 13 | 5 | 18 | 8 | 14 | 0 | 0 | 18 | 0 | – |
| Cn1cc(-c2ccc3c(c2)CCN3C(=O)Cc2cc(F)cc(F)c2F)c2c(N)ncnc21 [GSK2634140] | 8 | 0 | 14 | 16 | 12 | 35 | 0 | 0 | 0 | 6 | – |
| CC(=O)Nc1cn2nc(Oc3cccc(NC(=O)c4cccc(C(F)(F)F)c4)c3)ccc2n1 | 0 | 16 | 0 | 9 | 15 | 16 | 15 | 12 | 0 | 0 | – |
| N#CC1(c2cccc(C(=O)Nc3cccc(Oc4ccc5nc(NC(=O)C6CC6)sc5n4)c3)c2)CC1 | 0 | 0 | 0 | 3 | 27 | 0 | 0 | 15 | 0 | 0 | – |
| Cc1cccc(Nc2nc(N[C@H]3CCCC[C@H]3N)ncc2C(N)=O)c1.Cl [GSK986310] | 18 | 27 | 33 | 40 | 70 | 55 | – | 89 | 99.5 | 10 | 95.4 |
| COc1cccc(NC(=O)NCCNc2ccnc(Nc3ccc(F)cc3)n2)c1 [GSK1379879] | 17 | 8 | 17 | 16 | 8 | 0 | 0 | 0 | 0 | 0 | – |
| CN(c1ccc(NC(=O)N2CCN(CCCN3CCOCC3)CC2)cc1)c1ccnc(Nc2ccc(CS(C)(=O)=O)cc2)n1.Cl [GW830899] | 0 | 0 | 0 | 0 | 0 | 0 | 0 | 25 | 2 | 0 | – |
| CC(C)NCC(Cc1ccccc1)NC(=O)c1cc(Br)c(-c2ccnc3[nH]ccc23)s1.Cl.Cl (centres unmarked) [GSK1383281] | 0 | 22 | 1 | 11 | 0 | 75 | 18 | 47 | 47 | 1 | – |
| COc1cccc2c(-c3ccncc3)c(-c3ccc(F)cc3)nn12 [GW468513] | 14 | 86 | 7 | 0 | 10 | 61 | 0 | 0 | 0 | 0 | – |
| CN(c1ccc(F)c(NC(=O)c2cccc(OC(C)(C)C#N)c2Cl)c1)c1ccc2nc(NC(=O)C3CC3)sc2n1 | 8 | 78 | 5 | 5 | 0 | 27 | 0 | 0 | 0 | 2 | – |
